The test system of assay [1] is Human papillomavirus type 1a protein E7 (residues 44-93). In words: HPV1a E7 fragment binders on microarrays, primary screen, biochemical, small-molecule microarray, residues 44-93, 635 nm fluorescence (AID 1108).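 Further: E7 fragment applied at 1 µg/mL in TBST for 1 h at 4 C; score combines spot fluorescence with its signal to noise ratio.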 The settings on record: small-molecule microarray binding, fluorescence 635 nm; higher = more signal.
Assay [2] in a line: modulators of HCV replicon luciferase signal, primary screen, HCV replication inhibitor project, Huh7 cells, luciferase reporter (AID 1109).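 Further: huh7 hepatoma cells harbouring a luciferase neomycin HCV replicon reporter; luciferase luminescence as measure of HCV replicon replication; test concentration not given here.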 The settings on record: 48 h, higher = more signal.
Assay [3] has as its target Left-right determination factor 2 (Homo sapiens) (UniProt O00292). Kind of assay: LEFTY2 binders on small-molecule microarrays, primary screen, biochemical, small-molecule microarray, 635 nm fluorescence scan (AID 1110). The settings on record: LEFTY2 binding, higher = more signal.
For assay [4], the target named is Calmodulin-1 (Homo sapiens) (UniProt P0DP23). Kind of assay: CALM1 binders on microarrays, EGTA buffer, profiling panel, biochemical, small-molecule microarray, Cy5-labelled CALM1 (AID 1111).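 Further: labelled calmodulin applied in Tris saline Tween buffer holding calcium plus EGTA and DTT.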 The settings on record: Cy5-CALM1 binding fluorescence, higher = more signal.
Assay [5] has the same target. Kind of assay: calcium-bound CALM1 binders on microarrays, profiling panel, artefact control for SMM control-protein annotation, biochemical, small-molecule microarray, Cy5-labelled CALM1, plus calcium (AID 1112).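 Further: score merges spot fluorescence with signal to noise from triplicate slides.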 The settings on record: Cy5-CALM1 binding fluorescence, higher = more signal.
Assay [6] can be described thus: small-molecule microarray binders of probe aWnt5a, primary screen, biochemical, biotinylated probe, 635/667 nm fluorescence (AID 1113).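 Further: score merges 667 nm fluorescence intensity with signal-to-noise per printed feature.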 The settings on record: higher = more signal; small-molecule microarray, probe aWnt5a, fluorescence unless noted.
The nature of assay [7]: small-molecule microarray binders of probe aShh, primary screen, biochemical, biotinylated probe, 635/667 nm fluorescence (AID 1114).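 Further: probe is biotin-labelled aShh protein from a stem cell growth factor screen; measures binding of labelled protein to compounds printed on the slide; score merges feature fluorescence at 667 nm with signal-to-noise.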 The settings on record: higher = more signal; small-molecule microarray, probe aShh, fluorescence unless noted.
The nature of assay [8]: small-molecule microarray binders of probe aNog, primary screen, biochemical, biotinylated probe, 635/667 nm fluorescence (AID 1115).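 Further: probe is biotinylated aNog protein used at 0.15 µg/mL for 1 h at 4 C; z-score combines 667 nm fluorescence of each spot with its signal to noise.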 The settings on record: higher = more signal; small-molecule microarray, probe aNog, fluorescence unless noted.
Assay [9] deals with Torsin-1A-interacting protein 1 (Homo sapiens) (UniProt Q5JTV8). In words: LAP1 binders from COS7 cell lysate, primary screen, small-molecule microarray, 635/667 nm fluorescence (AID 1116). The settings on record: COS7-hLAP1 lysate binding, 635 nm fluorescence, higher = more signal.
Assay [10] has as its target Alpha-bungarotoxin (Bungarus multicinctus) (UniProt P60615). In words: alpha-bungarotoxin binders on microarray, profiling panel, artefact control for SMM control protein annotation, biochemical, small-molecule microarray, Alexa647 label, 635/667 nm fluorescence (AID 1117). The settings on record: alpha-BTX-A647 binding fluorescence, higher = more signal.
Assay [11] has as its target Albumin (Bos taurus) (UniProt P02769). In words: bovine serum albumin binders on microarray, profiling panel, artefact control for SMM control protein annotation, biochemical, small-molecule microarray, Alexa647 label, 635/667 nm fluorescence (AID 1118).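 Further: score merges 667 nm emission intensity and signal-to-noise per printed compound spot.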 The settings on record: BSA-A647 binding, fluorescence 635 nm, higher = more signal.
The nature of assay [12]: small-molecule microarray binders of probe aXIP, primary screen, biochemical, NeuroSMM set, 635/667 nm fluorescence (AID 1119).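 Further: probe is the protein aXip251-270 applied at 1 µg/mL to compound-printed slides; binding of probe to printed compounds measured as 667 nm fluorescence plus signal to noise.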 The settings on record: higher = more signal, called active from +8 up or from −8 down unless noted.
Assay [13] is described as follows: small-molecule binders of probe aNOTCH3, primary screen, biochemical, small-molecule microarray, 635/667 nm fluorescence (AID 1120).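 Further: probe is a biotin-tagged antibody raised against NOTCH3 rather than NOTCH3 protein; score merges spot fluorescence near 667 nm with spot signal to noise.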 The settings on record: higher = more signal; small-molecule microarray, probe aNOTCH3, fluorescence unless noted.
Assay [14] is described as follows: small-molecule binders of probe aNOTCH2, primary screen, biochemical, small-molecule microarray, 635/667 nm fluorescence (AID 1121).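 Further: score merges feature fluorescence read at 667 nm with its signal to noise.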 The settings on record: higher = more signal; small-molecule microarray, probe aNOTCH2, fluorescence unless noted.
Assay [15] addresses Carbonic anhydrase 2 (Homo sapiens) (UniProt P00918). Kind of assay: CAII small-molecule binders, profiling panel, biochemical, small-molecule microarray, Alexa647-labelled CAII (AID 1122). The settings on record: CAII-A647 binding fluorescence, higher = more signal.
Assay [16] is described as follows: COS7 lysate on small-molecule microarray, probe aHis, 635 nm (AID 1123).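 Further: z-score combines 667nm fluorescence intensity with signal-to-noise per printed compound spot.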 The settings on record: higher = more signal; small-molecule microarray, COS7 cell lysate, probe aHis, fluorescence unless noted.
The nature of assay [17]: compound binding in COS7 lysate, probe aLAP1, primary screen, cell lysate, small-molecule microarray (AID 1124).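 Further: lysate comes from COS7 cells expressing LAP1 and is applied at 0.3 µg/mL; score merges spot fluorescence near 667 nm with signal-to-noise over triplicate slides.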 The settings on record: higher = more signal; small-molecule microarray, COS7 cell lysate, probe aLAP1, fluorescence unless noted.
Assay [18] relates to Sam68 (KHDRBS1). In words: Sam68 small-molecule binders, primary screen, biochemical, small-molecule microarray, 635 nm fluorescence (AID 1125).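 Further: score merges 667 nm channel intensity with signal to noise over triplicate slides.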 The settings on record: small-molecule microarray binding, higher = more signal.
For assay [19], the system named is Chordin-like protein 2 (CHRDL2). In words: CHRDL2 small-molecule binders, primary screen, biochemical, small-molecule microarray, 635 nm fluorescence (AID 1126).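 Further: printed compound slides probed with Chrdl2 protein at 4 µg/mL for 1 h at 4 C; score merges 667 nm emission intensity with signal to noise over three replicate slides.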 The settings on record: small-molecule microarray binding, fluorescence 635 nm; higher = more signal.
Assay [20] deals with Concanavalin-A (Canavalia ensiformis) (UniProt P02866). In words: ConA small-molecule binders, primary screen, artefact control for SMM control protein annotation, biochemical, small-molecule microarray, Alexa647 label, 635 nm (AID 1127).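 Further: z combines 667 nm emission intensity with signal-to-noise across three replicate slides.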 The settings on record: ConA-A647 binding fluorescence, higher = more signal.

Calls of active or inactive are those of the source.

Chain of Left-right determination factor 2 (Homo sapiens) (O00292 whole entry, looked up): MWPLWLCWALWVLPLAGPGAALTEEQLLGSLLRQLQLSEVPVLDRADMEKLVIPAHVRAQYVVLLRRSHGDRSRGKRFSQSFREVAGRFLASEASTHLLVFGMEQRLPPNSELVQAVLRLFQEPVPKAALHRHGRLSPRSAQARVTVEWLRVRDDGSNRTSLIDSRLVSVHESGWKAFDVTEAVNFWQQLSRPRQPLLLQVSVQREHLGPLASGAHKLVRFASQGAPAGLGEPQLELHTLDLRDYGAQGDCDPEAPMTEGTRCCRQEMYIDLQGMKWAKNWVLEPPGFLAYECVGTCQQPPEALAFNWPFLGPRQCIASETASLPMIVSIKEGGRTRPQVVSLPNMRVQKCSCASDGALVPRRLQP
Chain of Concanavalin-A (Canavalia ensiformis) (P02866 whole entry, looked up): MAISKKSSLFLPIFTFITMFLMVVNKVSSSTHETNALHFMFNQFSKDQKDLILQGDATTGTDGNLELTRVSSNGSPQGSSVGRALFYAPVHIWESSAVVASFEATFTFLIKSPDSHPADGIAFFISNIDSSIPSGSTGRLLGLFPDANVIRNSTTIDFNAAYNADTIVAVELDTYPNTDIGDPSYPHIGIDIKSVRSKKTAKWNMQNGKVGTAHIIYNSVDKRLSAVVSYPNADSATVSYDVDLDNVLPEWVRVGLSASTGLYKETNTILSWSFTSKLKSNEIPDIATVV
Chain of Alpha-bungarotoxin (Bungarus multicinctus) (P60615 whole entry, looked up): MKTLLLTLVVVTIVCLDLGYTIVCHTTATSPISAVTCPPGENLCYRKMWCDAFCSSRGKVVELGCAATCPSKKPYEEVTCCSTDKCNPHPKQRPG
Chain of Torsin-1A-interacting protein 1 (Homo sapiens) (Q5JTV8 whole entry, looked up): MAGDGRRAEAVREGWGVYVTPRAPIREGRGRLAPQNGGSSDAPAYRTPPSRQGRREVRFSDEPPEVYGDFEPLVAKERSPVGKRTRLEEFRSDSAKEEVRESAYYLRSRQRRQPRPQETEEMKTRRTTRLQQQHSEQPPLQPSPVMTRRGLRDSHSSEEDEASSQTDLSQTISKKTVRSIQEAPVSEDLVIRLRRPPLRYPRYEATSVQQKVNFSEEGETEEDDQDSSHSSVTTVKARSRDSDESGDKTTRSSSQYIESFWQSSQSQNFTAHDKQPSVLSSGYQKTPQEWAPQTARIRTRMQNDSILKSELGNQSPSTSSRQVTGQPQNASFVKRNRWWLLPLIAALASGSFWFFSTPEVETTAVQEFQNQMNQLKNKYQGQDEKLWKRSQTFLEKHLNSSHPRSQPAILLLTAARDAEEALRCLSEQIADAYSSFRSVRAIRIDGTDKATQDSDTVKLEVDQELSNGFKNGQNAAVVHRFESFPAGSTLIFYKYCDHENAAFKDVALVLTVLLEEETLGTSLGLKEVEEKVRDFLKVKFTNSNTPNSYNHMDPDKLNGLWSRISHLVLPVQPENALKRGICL
Chain of Albumin (Bos taurus) (P02769 whole entry, looked up): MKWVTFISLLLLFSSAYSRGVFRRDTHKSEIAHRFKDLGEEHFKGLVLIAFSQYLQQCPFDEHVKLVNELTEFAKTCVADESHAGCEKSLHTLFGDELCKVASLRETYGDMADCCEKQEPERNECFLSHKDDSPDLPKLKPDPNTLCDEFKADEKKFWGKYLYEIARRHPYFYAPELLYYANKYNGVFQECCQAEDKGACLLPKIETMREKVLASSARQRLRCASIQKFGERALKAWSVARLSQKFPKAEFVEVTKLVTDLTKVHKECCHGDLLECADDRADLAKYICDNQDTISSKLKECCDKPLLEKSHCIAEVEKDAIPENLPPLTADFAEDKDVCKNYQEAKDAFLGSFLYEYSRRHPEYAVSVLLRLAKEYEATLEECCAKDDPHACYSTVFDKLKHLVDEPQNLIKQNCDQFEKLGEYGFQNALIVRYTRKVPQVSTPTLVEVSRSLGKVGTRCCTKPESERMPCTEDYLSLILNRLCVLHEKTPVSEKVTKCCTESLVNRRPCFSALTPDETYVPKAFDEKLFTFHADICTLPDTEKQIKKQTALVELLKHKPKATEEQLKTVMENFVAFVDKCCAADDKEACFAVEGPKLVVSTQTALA

Take `C[C@@H]1OC=C2[C@@H](O)[C@H]3O[C@H]3C(=O)[C@]23[C@H]1[C@H]1C2=C([C@@H](O)[C@H]4O[C@H]4C2=O)[C@@H]3O[C@@H]1C`: the composite z-score in assay [1] was -2.16; in assay [3], 0.425; in assay [4], -1.11; in assay [5], -0.718; in [6], -0.224; in [7], -0.2. Also, the composite z-score in assay [8] is -0.244; in assay [9], 0.0387; in [10], -0.244; in assay [11], -0.745; in assay [13] it was -0.063; in assay [14], -0.147. In addition, the composite z-score in assay [15] is -0.355; in [16] it was -0.934; in assay [17], -0.266; in assay [18], -1.86; in assay [19], 0.584; in assay [20], -0.66. For the same molecule, the z-score in assay [2] is -1.29. In [12], the composite Z-score was 0.278 (inactive).
With `CCCc1cc2c(n1CCO)C(C)C1CN(C(=O)c3ccccc3)C(C)(C(=O)OC)C21` (stereo not given), the composite z-score is -0.202 in assay [1]; -0.258 in [3]; 2.45 in [4]; 1.06 in [5]; 0.353 in assay [6]; 0.0545 in assay [7]. For the same molecule, the composite z-score in assay [8] came to 1.85; in assay [9] it was 2.26; in [10], 2.61; in [11], 0.979; in assay [13], 1.25; in assay [14], 0.424. Also, the composite z-score in [15] was 0.843; in assay [16], 3.26; in [17], 1.09; in assay [18], 0.563; in assay [19], -1.23; in assay [20], 1.11. The z-score in assay [2] is -1.27. For the same molecule, the composite Z-score in assay [12] was 0.43 (inactive).
As for `CCCC[C@@H]1C[C@H]1[C@@H](NP(=O)(c1ccccc1)c1ccccc1)c1ccc(Cl)cc1`, the composite z-score in assay [1] is -1.21; in assay [3] it was -1.67; in assay [4], 1.14; in assay [5], 1.32; in assay [6] it was 0.0403; in assay [7], 0.254. Besides, the composite z-score in assay [8] was 0.633; in [9] it was -0.314; in assay [10], -0.0059; in assay [11], 0.708; in assay [13], 0.092; in assay [14] it was -0.0684. In addition, the composite z-score in assay [15] was 0.307; in assay [16], 0.807; in assay [17] it was -0.162; in assay [18], -0.331; in assay [19] it was -0.226; in assay [20], 0.302. Besides, the z-score in [2] was -0.657. Further, the composite Z-score in assay [12] was 0.198 (inactive).
For the molecule `COC(=O)[C@@]1(Cc2ccccc2)[C@H]2c3cc(C(=O)N(C)C)[nH]c3C[C@H]2CN1C(=O)c1ccccc1`, the composite z-score was -0.452 in [1]; -0.476 in assay [3]; 0.157 in assay [4]; 0.136 in assay [5]; 0.0037 in [6]; 0.333 in [7]. Also, the composite z-score is 0.629 in assay [8]; 0.533 in assay [9]; -0.0856 in assay [10]; 0.772 in [11]; -0.0017 in [13]; -0.0193 in assay [14]. Further, the composite z-score is 0.896 in [15]; -0.0769 in [16]; 0.0772 in assay [17]; -1.41 in assay [18]; -0.219 in assay [19]; -0.394 in [20]. The z-score in assay [2] was -0.454. For the same molecule, the composite Z-score in assay [12] was -0.0667 (inactive).
For `COC(=O)[C@@]1(Cc2ccccc2)[C@H]2c3cc(C(=O)N(C)C)n(C)c3C[C@H]2CN1C(=O)c1ccccc1`, the composite z-score in assay [1] was -1.91; in assay [3], -0.611; in [4], 1.96; in assay [5] it was 0.514; in [6] it was -0.107; in [7], 0.214. In addition, the composite z-score in assay [8] worked out at 1.65; in [9], 2.25; in assay [10] it was 0.0882; in [11] it was 0.958; in assay [13], 0.165; in [14], 0.111. Also, the composite z-score in assay [15] was 0.839; in assay [16] it was 3.26; in assay [17], 1.29; in assay [18] it was -0.299; in [19], -0.652; in assay [20], 0.396. The z-score in assay [2] is -1.42. Also, the composite Z-score in [12] was -0.183 (inactive).
Take `COC(=O)[C@H]1C(=O)c2ccccc2O[C@@](C(=O)OC)(c2ccccc2)[C@@H]1c1ccccc1`: the composite z-score in assay [1] is -0.853; in [3], 0.104; in assay [4] it was -0.558; in assay [5], -0.268; in assay [6], -0.0519; in assay [7], -0.352. The composite z-score in [8] was -0.367; in assay [9] it was -0.271; in [10], -0.579; in assay [11], -0.764; in assay [13], -0.27; in assay [14], -0.125. Moreover, the composite z-score in assay [15] was -0.466; in assay [16], -0.583; in assay [17], -0.129; in assay [18], -0.988; in [19], -0.0221; in [20] it was -0.0286. In assay [2], the z-score is -0.424. The composite Z-score in assay [12] was 0.181 (inactive).
In the case of `c1ccc(-c2cc3c(nc2-c2ccccc2)CCNC3)cc1`, the composite z-score in assay [1] was -0.903; in assay [3], 0.0196; in assay [4], -0.198; in assay [5], -0.0533; in assay [6], -0.184; in assay [7] it was -0.0626. Further, the composite z-score in assay [8] is 0.0459; in [9], -0.19; in assay [10] it was 0.913; in assay [11], 0.525; in assay [13], 0.103; in assay [14], -0.131. Also, the composite z-score in [15] is -0.301; in assay [16] it was -0.323; in assay [17], -0.171; in assay [18], -0.653; in assay [19], 0.12; in assay [20], -0.269. In addition, the z-score in assay [2] was -1.32. Further, in assay [12], the composite Z-score was -0.369 (inactive).
In the case of `COC(=O)C1(C)C=C2C(=C(C)C(=O)C2C)CN1` (stereo not given), the composite z-score is -0.131 in assay [1]; -0.412 in [3]; -0.423 in assay [4]; 0.0902 in assay [5]; -0.113 in [6]; 0.381 in assay [7]. For the same molecule, the composite z-score is 1.48 in assay [8]; 1.18 in assay [9]; -0.313 in [10]; 0.395 in assay [11]; -0.219 in assay [13]; 0.0145 in [14]. The composite z-score in assay [15] was 0.917; in assay [16], 2.82; in [17], 1.46; in [18], -0.326; in assay [19], -0.471; in [20] it was -2.16. The z-score in [2] is -0.0365. Also, in assay [12], the composite Z-score is 0.727 (inactive).

For the origin of these results see PubChem BioAssay.
